# The antibiotic and cytotoxicity screens of Wong et al. (2023)
# About 1,500 (3.8%) of roughly 39,000 compounds were called active. Shown is part of a subset that was picked to be rich in actives.
# System: HSkMC (human skeletal muscle cells)
# Experiment: cytotoxicity call (relative viability < 0.9)
# Conditions: 10 µM
row,Compound,cytotoxicity call
1,C[C@@H]1CCCCO[C@@H](CN(C)Cc2ccc(Cl)c(Cl)c2)[C@H](C)CN([C@@H](C)CO)C(=O)c2cc(NS(=O)(=O)c3ccc(Cl)cc3)ccc2O1,active
2,C[C@@H]1CN([C@H](C)CO)C(=O)c2cc(NC(=O)Nc3ccc4c(c3)OCO4)ccc2O[C@@H]1CN(C)Cc1ccc(Oc2ccccc2)cc1,active
3,O=C(C[C@@H]1CC[C@H]2[C@@H](COC[C@H](O)CN2S(=O)(=O)c2ccc(Cl)cc2)O1)NCCN1CCCC1,inactive
4,C[C@@H]1CCCCO[C@@H](CN(C)C(=O)Nc2ccc3c(c2)OCO3)[C@@H](C)CN([C@H](C)CO)C(=O)c2cc(NC(=O)NC3CCCCC3)ccc2O1,inactive
5,Cc1ccc(S(=O)(=O)N2C[C@H](O)COC[C@@H]3O[C@H](CC(=O)NCCN4CCCCC4)CC[C@H]32)cc1,inactive
6,CC(=O)N[C@H]1[C@H](O[C@H]2CC[C@]3(C)[C@H]4CC=C5[C@@H]6CC(C)(C)CC[C@]6(C(=O)O[C@H]6OC[C@@H](O)[C@@H](O)[C@@H]6O)[C@@H](O)C[C@@]5(C)[C@]4(C)CC[C@H]3C2(C)C)O[C@H](CO[C@H]2OC[C@@H](O)[C@@H](O[C@H]3OC[C@@H](O)[C@@H](O)[C@@H]3O)[C@@H]2O)[C@@H](O[C@@H]2O[C@@H](C)[C@H](O)[C@@H](O)[C@H]2O[C@@H]2O[C@@H](C)[C@H](O)[C@@H](O)[C@H]2O)[C@@H]1O,inactive
7,CCNC(=O)c1cc2c(c(-c3cccc(-c4cc5ccccc5o4)c3)n1)[C@@H](CCO)N(C(=O)NC(C)C)C2,inactive
8,CC(C)(C)C(=O)Nc1ccccc1F,inactive
9,O=C(O)c1ccc(O)c(O)c1O,inactive
10,Cc1ccc(S(=O)(=O)N(C)C[C@H]2OCCCC[C@@H](C)Oc3ccc(NS(C)(=O)=O)cc3C(=O)N([C@H](C)CO)C[C@H]2C)cc1,inactive
11,C[C@@H]1CN([C@H](C)CO)C(=O)Cc2cc(NC(=O)Nc3ccc(C(F)(F)F)cc3)ccc2O[C@@H]1CN(C)Cc1ccc2c(c1)OCO2,active
12,C[C@H](CO)N1C[C@H](C)[C@H](CN(C)Cc2ccccc2F)Oc2cc(C#CCN(C)C)ccc2S1(=O)=O,inactive
13,C=CCC[C@H](Cc1ccc(F)cc1)C(=O)OC[C@@H](NC(=O)[C@H](CC=C)CC(=O)N(CCO)Cc1ccccc1)c1ccccc1,inactive
14,C[C@@H]1CN([C@H](C)CO)C(=O)Cc2cc(NC(=O)Nc3ccc4c(c3)OCO4)ccc2O[C@@H]1CN(C)C(=O)Nc1cccc2ccccc12,inactive
15,C[C@@H]1CN([C@H](C)CO)C(=O)Cc2cc(NS(=O)(=O)c3ccc(F)cc3)ccc2O[C@@H]1CN(C)Cc1ccncc1,inactive
16,Cc1noc(C)c1S(=O)(=O)Nc1ccc2c(c1)C(=O)N([C@@H](C)CO)C[C@H](C)[C@H](CN(C)Cc1ccc(Cl)c(Cl)c1)OCCCC[C@@H](C)O2,inactive
17,C[C@H]1CN([C@@H](C)CO)C(=O)c2cc(Br)cnc2O[C@@H]1CN(C)Cc1cccc(C(=O)O)c1,inactive
18,Cn1cnc(CCNC(=O)C[C@H]2CC[C@@H]3[C@H](COC[C@H](O)CN3C(=O)Nc3ccc(C(F)(F)F)cc3)O2)c1,inactive
19,COc1ccc(S(=O)(=O)N(C)C[C@H]2OCc3cnnn3CCCC(=O)N([C@@H](C)CO)C[C@@H]2C)cc1,inactive
20,O=C(CN1CCOCC1)NCC[C@@H]1CC[C@@H](NC(=O)c2ccccc2F)[C@@H](CO)O1,active
21,C[C@H](CO)N1C[C@H](C)[C@@H](CN(C)Cc2ccc(-c3ccccc3)cc2)OCc2ccccc2-c2c(n(C)c3ccccc23)C1=O,inactive
22,COc1ccc2c3c([nH]c2c1)[C@@H](CO)N(C[C@]13CCN(CC1)CC1CCCCC1)C(=O)Nc1cccc(c1)F,active
23,C[C@@H]1CN([C@H](C)CO)C(=O)c2cc(NC(=O)Nc3ccc(C(F)(F)F)cc3)ccc2O[C@@H]1CN(C)Cc1ccc2c(c1)OCO2,inactive
24,OCc1cn(-c2ccccc2)nn1,inactive
25,CC(C)(C)S(=O)N1Cc2cc(C(=O)N[C@@H]3CCN(Cc4ccccc4)C3)nc(-c3cccc(C#CCC4CCCC4)c3)c2[C@H]1CCO (stereo partly drawn),active
26,COc1ccc(NC(=O)Nc2ccc3c(c2)CC(=O)N([C@@H](C)CO)C[C@@H](C)[C@@H](CN(C)Cc2ccc(Cl)c(Cl)c2)O3)cc1,inactive
